APE1 inh: APE1 (human) endonuclease inhibition; Potency, µM (titrated, usually from 65.8 µM), actives largely listed as inhibitors; 0.35% of 350,000 active; AID 2517; recombinant APE1, TAMRA/BHQ-2 abasic DNA cleavage fluorescence; P27695; also: nearly all actives have a fitted effect of over 55% in size
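0.75 nM APE1 + cpd, 15 min RT; start w/ 50 nM TAMRA/BHQ-2 THF-abasic dsDNA; kinetic fluor 525/598 nm ×3 reads @60 s; Δ(read3−read1); normalized to DMSO and NSC13755 control wells.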
PGK inhibitor: inhibitors of T. brucei phosphoglycerate kinase; P07378; PGK/GAPDH coupled, Kinase-Glo luminescence, 60 min; Potency, µM (top dose mostly 57.5 µM), most hits filed as inhibitors; 0.043% of 380,000 active; AID 602233; also: nearly all actives have a fitted effect of over 60% in size
Target sequence (P07378 whole entry, looked up): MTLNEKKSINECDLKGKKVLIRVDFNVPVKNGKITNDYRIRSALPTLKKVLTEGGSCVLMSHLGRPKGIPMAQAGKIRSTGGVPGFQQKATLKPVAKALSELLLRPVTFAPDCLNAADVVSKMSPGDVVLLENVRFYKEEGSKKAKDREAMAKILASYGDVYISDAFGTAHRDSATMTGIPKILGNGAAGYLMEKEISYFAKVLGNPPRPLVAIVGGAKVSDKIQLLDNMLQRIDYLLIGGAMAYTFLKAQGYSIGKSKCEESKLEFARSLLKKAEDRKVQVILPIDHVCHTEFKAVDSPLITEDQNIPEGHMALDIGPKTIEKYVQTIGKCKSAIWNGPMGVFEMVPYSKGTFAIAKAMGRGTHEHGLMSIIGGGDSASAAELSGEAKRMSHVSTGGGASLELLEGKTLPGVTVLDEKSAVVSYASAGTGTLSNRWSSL
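Luminescent ATP detection (Kinase-Glo Plus) follows a 60-minute room-temperature incubation, with wells lacking PGK as controls. Buffer: 100 mM TEA (pH 7.6), 5 mM MgCl2, 0.01% Tween-20. Coupling enzyme GAPDH (100 nM final) supplies unstable 1,3-BPG in-well.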
FEN1 inh: human FEN1 inhibition; P39748; Recombinant FEN1 flap cleavage, fluorescence, 15 min; Potency, µM (top dose mostly 114 µM), most hits filed as inhibitors; 0.35% of 390,000 active; AID 588795; also: nearly all actives have a fitted effect of over 65% in size
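Compounds are tested as a concentration series against 10 nM FEN1; after a 15 min room-temperature preincubation, 50 nM substrate starts cleavage, with plate reads at 0 and 15 min. Normalized responses are fitted by a Hill equation.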
BLM inh: inhibitors of human Bloom syndrome helicase BLM; recombinant BLM DNA unwinding, fluorescence dequenching; AID 2528; P54132; Potency, µM (top dose mostly 56.1 µM), actives largely listed as inhibitors; 0.2% of 350,000 active; also: nearly all actives have a fitted effect of over 35% in size
RECQ1 inh-1: RECQ1 (human) helicase inhibition. P46063. RECQ1 DNA unwinding, red fluorescence kinetic read. Potency, µM (doses to about 57.3 µM), most hits filed as inhibitors. 0.54% of 240,000 active; also: nearly all actives have a fitted effect of over 30% in size
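RECQ1T1 50 nM; forked duplex (20 bp + 30-nt ss tails) 200 nM, ATP 2 mM final; pH 8.0, 2 mM MgCl2, 2.5 ug/ml poly(dI-dC); 15 min compound preincubation; discontinuous kinetic read over 2 h at RT.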
RECQ1 inh conf: confirmation of human RECQ1 helicase inhibitors; 28% of 610 active; shares compounds with RECQ1 inh-1; RECQ1 helicase DNA unwinding, fluorescence; Potency, µM (doses to about 229 µM), most hits filed as inhibitors; also: nearly all actives have a fitted effect of over 45% in size
ADP FP counter: ADP displacement flagged in RECQ1 inhibitor counter-screen | shares compounds with RECQ1 inh-1 | ADP fluorescence polarization displacement counterscreen | Potency, µM (top dose mostly 228 µM), usual class: inhibitors | 27% of 530 active | AID 2711; also: nearly all actives have a fitted effect of over 45% in size
RECQ1 inh-2: blocks human RECQ1 DNA unwinding. recombinant RECQ1 DNA unwinding, red fluorescence. Potency, µM (doses to about 119 µM), hits mostly inhibitors. shares compounds with RECQ1 inh-1. 15% of 1,100 active. AID 504841; also: nearly all actives have a fitted effect of over 50% in size
A number is an active result; – = inactive; ? = inconclusive; · = no result given; [ ] = dose if it differs, or a comment. Sampled rows, rich in hits. Any-hit rate of the full collection: about 0.74%. Calls follow the shape of the dose curve; as a rule, active = well fitted curve in the direction sought with a large enough effect; inconclusive = small, poorly fitted or top-dose-only effect, or another doubt; inactive = no such curve, though single readings can be large; an effect the other way counts as inactive or inconclusive.

SMILES	APE1 inh	PGK inhibitor	FEN1 inh	BLM inh	RECQ1 inh-1	RECQ1 inh-2	others
CCOCCCNC(=S)N1CCCN(c2nc3cc(C)c(C)cc3cc2C#N)CC1	–	–	–	–	–	·
CCOC(=O)c1cc2c(=O)n3ccccc3nc2n(Cc2ccco2)c1=NC(=O)c1cccc(Br)c1	·	–	?	–	·	·
COc1ccc(Cn2c(N)c(C#N)c3nc4ccccc4nc32)cc1	–	–	–	–	–	·
O=C(O)CC(NC(=O)COc1ccc(Cl)cc1Cl)C(=O)O (stereo not given)	–	–	–	–	–	·	RECQ1 inh conf=–;ADP FP counter=–
COc1cc(/C=N/NC(=O)c2nc(C)cc(C)n2)ccc1O	–	–	–	–	–	·
Cc1cc(=O)oc2c(C)c(OCC(=O)NCCCN3CCCC3=O)ccc12	–	–	–	–	·	·
O=C(CSc1nc2c(c(=O)[nH]1)CN(Cc1ccc3c(c1)OCO3)CC2)Nc1ccccc1Cl	·	–	–	–	·	·
C=CCn1c(SCC(=O)NCC2CCCO2)nc2scc(-c3ccco3)c2c1=O (stereo not given)	?	–	–	–	?	?
Cc1nn(CC(=O)NC2C(=O)N3C(C(=O)O)=C(CSc4nnnn4C)CSC23)cc1Br (stereo not given)	?	–	–	–	–	·	RECQ1 inh conf=–;ADP FP counter=?
CN1CCN(C(=O)c2ccc(-n3cccc3)cc2)CC1	–	–	–	–	–	·
CCCn1c(CCC(=O)O)nc2cc(S(=O)(=O)N3CCCC3)ccc21	–	–	–	–	–	·	RECQ1 inh conf=112µM;ADP FP counter=?
Cc1nc2sc(C(c3ccco3)N3CCN(C(c4ccccc4)c4ccccc4)CC3)c(O)n2n1 (stereo not given)	–	–	–	–	–	·
CCn1c(CCC(=O)O)nc2cc(S(=O)(=O)N(C)C)ccc21	–	–	–	–	–	·
COc1ccc(-n2c(=O)c(-c3cccs3)nc3cnc(N4CCNCC4)nc32)cc1	?	·	·	–	?	–
CCCCN(CC)CCCNC(=O)C1CCN(c2ncnc3c2sc2cccc(F)c23)CC1	–	–	?	–	–	·
Cc1nc(/N=C(\N)NC(=O)N2c3ccccc3Sc3ccccc32)nc2ccccc12	–	–	–	–	–	·	RECQ1 inh conf=–;ADP FP counter=–
CC(=O)Oc1ccc2c(=O)c(Oc3ccccc3)coc2c1OC(C)=O	2.24µM	–	?	–	3.55µM	25.1µM
CC(C)C(=O)Nc1ccc(C(=O)NNC(=O)C(c2ccccc2)c2ccccc2)cc1	–	–	–	–	–	·
C[C@H](NC(=O)c1nc[nH]c1C(=O)NCCCCCNC(=O)OC(C)(C)C)c1ccccc1	–	–	–	·	·	·
O=C(O)C1Cc2ccccc2CN1C(=O)COc1ccc(Cl)cc1Cl (stereo not given)	?	–	–	–	–	·
O=C(CSc1nnc(-c2ccccc2F)n1C1CC1)NCc1ccco1	–	–	–	·	·	·
COc1ccc(C(C)=NNc2ccc([N+](=O)[O-])cc2S(=O)(=O)Nc2ccccc2C(=O)O)c(OC)c1	–	–	–	·	·	·
CN(C)S(=O)(=O)c1ccc2c(c1)nc(CCC(=O)O)n2C	–	–	–	–	–	·	RECQ1 inh conf=–;ADP FP counter=100µM
O=c1cc(-c2ccc(O)cc2)oc2cc(O[C@@H]3O[C@H](CO)[C@H](O)[C@H](O)[C@H]3O)cc(O)c12	–	·	–	–	–	·
CCOC(=O)Cc1csc(SCC(=O)Nc2sc3c(c2C(N)=O)CCC3)n1	?	–	56.2µM	–	?	?
SMILES	APE1 inh	PGK inhibitor	FEN1 inh	BLM inh	RECQ1 inh-1	RECQ1 inh-2	others
O=c1c2c(-c3ccco3)csc2nc(SCc2cn3cccnc3n2)n1-c1ccccc1	–	–	–	–	12.6µM	–
CCc1ccc(C(=O)CSc2nc(N)cc(=O)[nH]2)cc1	–	–	–	–	·	·
O=C(COC(=O)CCC(NC(=O)OCc1ccccc1)C(=O)OCC(=O)Nc1ccccc1)Nc1ccccc1 (stereo not given)	–	–	–	–	?	–
CCOC(=O)NC1(NCC(C)C)Oc2ccccc2O1	?	–	–	–	?	·
Nc1cc(=O)[nH]c(SCC(=O)N2N=C(c3ccc(Cl)cc3)CC2c2ccco2)n1 (stereo not given)	–	–	–	–	?	–
COc1cccc2cc(C(=O)N3CC(C)OC(C)C3)c(=O)oc12 (stereo not given)	–	–	–	–	·	·
O=C(CSc1ccc(Cl)cc1)N1CCN(c2c(Cl)cccc2[N+](=O)[O-])CC1	–	–	–	–	8.91µM	–	RECQ1 inh conf=–;ADP FP counter=–
CCC(=O)Nc1ccc(C(=O)CSc2nnc(-c3ccccc3F)n2CCc2ccccc2)cc1	–	–	–	–	?	·
O=C(CSc1n[nH]c(-c2ccc(S(=O)(=O)N3CCCCC3)cc2)n1)Nc1nccs1	?	–	–	–	–	·	RECQ1 inh conf=–;ADP FP counter=–
O=c1cc(CSc2ccc(Cl)cc2)[nH]c2[nH]n(-c3ccccc3)c(=O)c12	–	–	–	–	?	–
O=S(=O)(c1ccc(-c2nnc(SCc3nnc(-c4ccccc4)o3)o2)cc1)N1CCCC1	–	–	–	–	–	·	RECQ1 inh conf=–;ADP FP counter=–
Cc1ccc(OCC(O)CNC(=O)c2ccccc2C(=O)O)cc1 (stereo not given)	–	–	–	–	–	·	RECQ1 inh conf=–;ADP FP counter=–
Cc1ccc(O)c(N=Cc2cc(Cc3ccccc3)cc([N+](=O)[O-])c2O)c1	–	–	?	–	12.6µM	?	RECQ1 inh conf=56.2µM;ADP FP counter=44.7µM
O=c1nc(/C=C/c2cc([N+](=O)[O-])ccc2Cl)cc(C(F)(F)F)[nH]1	–	–	–	–	–	·
O=C(O)c1cc(-c2ccc(/C=C3/SC(=S)N(Cc4ccccc4)C3=O)o2)ccc1Cl	?	–	–	–	6.31µM	·	RECQ1 inh conf=?
N=C1/C(=C/c2coc3ccccc3c2=O)C(=O)N=C2SC(c3ccco3)=NN12	–	–	31.6µM	?	28.2µM	50.1µM
Oc1ccc(N2CCN(c3nc(-c4cccs4)nc4ccccc34)CC2)cc1	–	–	?	–	?	?
O=c1nc(/C=C/c2cccn2-c2ccc([N+](=O)[O-])cc2)cc(C(F)(F)F)[nH]1	–	–	–	–	35.5µM	?
CC(C)C(=O)Nc1ccc(Nc2ccccc2)cc1	–	–	–	–	–	·
COc1ccc(OC)c(C2C(C#N)=C(N)N(N(C)C)C3=C2C(=O)CCC3)c1 (stereo not given)	–	–	–	–	·	·
O=C(O)c1cc(-c2ccco2)nn1-c1cccc(Cl)c1	?	–	–	–	25.1µM	?
O=C(O)CC/C(=N/NC(=O)c1cn(-c2ccccc2)nc1-c1ccccc1)C(=O)O	–	·	–	–	–	·	RECQ1 inh conf=–;ADP FP counter=–
O=C1CCCN2N=C(SCC(=O)Nc3ccc(OC(F)(F)F)cc3)SC2=N1	–	–	–	–	·	·
CN(C)/C=N/c1nc2ncc(-c3ccc(Cl)cc3)c(/N=C/N(C)C)n2n1	–	–	–	–	–	·
